# In the supplement of paper PMC6555819:
# System: LXRb:RXRa (NR concentration 270 nM, RXRa partner concentration 90 nM)
# Assay: PBM binding z-score (relative to random genomic background probes); higher = stronger binding; sequences stand for … in GC…GCGATTGACAGCGTAGAATGAAGG
# Procedure: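 Protein-binding microarray (Agilent 4x180K custom design, double-stranded 60-nt probes: 5' GC cap, 34-nt variable region, 24-nt constant primer region; full probe sequence given). Purified or IVT nuclear receptor:RXRα heterodimers (3:1 NR:RXRα, mostly 270:90 nM) or homodimers were incubated for 1 h in PBS with 2% milk and no ligand, then detected with Alexa488 antibodies. Fluorescence from o1-orientation probes (~5 replicates averaged) was converted to z-scores against 500 random hg19 background probes. Variable regions are seed direct-repeat (DR0–DR5) sites, all their single-nucleotide variants and half-site ablations.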
row,Sequence,PBM binding z-score
1,CCTACTGGGCCGTTCAGAGGTCATTGATCATATG,3.55
2,GCTGCTAGGTCAACTGATGGTCAACTAAAGCTCG,2.47
3,ACGCGGAGGACAAAGGTCAGAGCTACGCCAGTGA,3.19
4,TAGCCTAGGTCATGCGGCCCAGTATAGTGTCGGC,1.69
5,CGAACGAGGTCATGAGTTGATAGCAAATGCCGAT,4.51
6,AGTCAAAGTTCAGGACGAGGTAACGTTAAGCACG,1.77
7,AGAATGAGGTCATACGTAGATCAGGGAAGAAAGT,5
8,CCAGACAGGTGAGAAGGTAACTCAGCCTCGATTA,0.609
9,TAGCCGAGGTCATTCAGGGGCCAGTATAGAAAGC,5.52
10,CGAACGAGGTCATTGACAGGACAGTGAATAGTAA,5.01
11,CGTCCGAGGTCAAGGTCAGTGAAAGAGACTCGAA,5.26
12,CCTCGGAGGACAACAGGAGGTCATAGCTGCCAGA,3.15
13,TCGCCTAGGTCATGGGCCAGTATACCACGCGAAC,2.29
14,CCGAGTTGGTCAAGGTCACACACGCTATAGGTAC,3.66
15,CGAACAAGGTCATTGACAGGACAGTGAATAGTAA,4.62
16,ATATGTAGGTTAGGGTCAGTCAGAAAGTAGGGAA,3
17,GCTTACAGGTCAAAGGTTATAGCATGAATAGAAT,6.06
18,TAGCCTAGTTCATGCGGGCCAGTATAGTGTCGGC,-0.398
19,CGAACTAGGTCGAGGACAGTGAATCTCCGCACGC,-0.262
20,GATATAGGGTCAGCTAGAGGCCAGAGTATGGAAA,2.77

row,Sequence,PBM binding z-score
1,CGTACAAGGTCAAAGGTCAGTGAAGAGATGACGG,6.66
2,ATCTCTAGGTTAAGATAGTTCAGTGAATGCAAAT,3.33
3,TAGCCTAGGTCATTCAGGGGCCACTATAGAAAGC,3.38
4,ATCGAAAGGTCCAAGGTGAGTATACCCACCCGAA,0.126
5,CCTACTGGTCCAAGGTCATTGATCAGTCAAAGCA,3.52
6,CCTACTGGGCCACTAAAGGTCATTGATTCAGTGA,5.49
7,AGAATGAGGTTACTAAAGATCAGGGAAACGCTTG,5.45
8,CGTCCAAGGTCAGCGGGTCAGTGAAAGCGACGTG,3.11
9,GGAACGAGGTCAAAGTTGATAGCATCTGTCGACG,5.45
10,TGAATGAGGTTAAATATCAGGGAACGTGGCGTCG,1.79
11,CCTTACGGGTCAAGGTTATAGCCCGGGTGGTACG,2.84
12,CCTACTGGGCCAAAAAGTTCATTGATGCCGATAA,1.09
13,CAGCATAGGTCAGGGCCAGTATAGGAGGAACGTT,1.98
14,ATATGTAGGTTAAGCGTCATTCAGGTTGGTTCGC,0.883
15,CGTCAAAGTCCAAGGTAACGTAACAGAAAGCAGC,-0.011
16,ATATGTAGGTTATCGGGTCATACAGTTTGCGCAT,3
17,CGAACTAGGTCATCCAGGACCGTGAATACATTGA,1.72
18,CGTCAAAGTTCAACTGAGGTAACGTAAAGCACGC,4.09
19,CGAACTAGGTCAAGGGACAGTGAAAGGCGACGTA,1.33
20,ACTTACGGGTCTACGAGGTTATAGCACGCGTATA,0.819
